# Columns and labels:
# Experiment in all cases: DAPPL (digital affinity profiling via proximity ligation, sequencing); 10 mM Tris-HCl pH 7.5, 50 mM NaCl, 1 mM DTT, 4% glycerol, room temperature, 30 min; GST-TFs on glutathione beads, 16-mer random dsDNA library, 0.1% formaldehyde crosslink after washing; high values mean tight binding
# FLI1 = molecular target: T1, FLI1 (Homo sapiens, UniProt Q01543 1-452); settings: protein: recombinant; tags: N-terminal GST; dsDNA, one strand shown
# T1 sequence: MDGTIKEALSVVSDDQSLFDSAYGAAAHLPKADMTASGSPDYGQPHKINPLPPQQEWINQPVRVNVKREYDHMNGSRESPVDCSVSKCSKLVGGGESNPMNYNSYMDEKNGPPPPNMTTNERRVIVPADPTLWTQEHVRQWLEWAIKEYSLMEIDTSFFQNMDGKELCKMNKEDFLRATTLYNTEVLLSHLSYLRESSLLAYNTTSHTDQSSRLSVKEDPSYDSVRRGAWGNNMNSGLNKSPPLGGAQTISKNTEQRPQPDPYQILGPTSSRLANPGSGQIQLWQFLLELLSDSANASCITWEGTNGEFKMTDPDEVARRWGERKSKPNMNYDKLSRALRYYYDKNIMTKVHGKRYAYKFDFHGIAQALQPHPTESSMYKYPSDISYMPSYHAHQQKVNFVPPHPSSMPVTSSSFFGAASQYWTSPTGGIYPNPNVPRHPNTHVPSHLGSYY
# Method in brief: (§1)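 Binding signal is defined as a hexamer's read frequency for one factor over its frequency for the tag-only sample. To obtain reads, GST-fused human transcription factors were expressed in yeast, captured on glutathione beads, barcoded with DNA and pooled with that sample. Pools met 200 nmole of a 16-mer random double-stranded DNA library in Tris/NaCl/DTT/glycerol buffer for 30 min at room temperature before washing, 0.1% formaldehyde crosslinking, proximity ligation (BsaI/T4 ligase, 1 h, 37 °C), PCR and Illumina NextSeq500 sequencing.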
# ELK1 = molecular target: T2, ELK1 (Homo sapiens, UniProt P19419 1-428); settings: protein: recombinant; tags: N-terminal GST; dsDNA, one strand shown
# T2 sequence: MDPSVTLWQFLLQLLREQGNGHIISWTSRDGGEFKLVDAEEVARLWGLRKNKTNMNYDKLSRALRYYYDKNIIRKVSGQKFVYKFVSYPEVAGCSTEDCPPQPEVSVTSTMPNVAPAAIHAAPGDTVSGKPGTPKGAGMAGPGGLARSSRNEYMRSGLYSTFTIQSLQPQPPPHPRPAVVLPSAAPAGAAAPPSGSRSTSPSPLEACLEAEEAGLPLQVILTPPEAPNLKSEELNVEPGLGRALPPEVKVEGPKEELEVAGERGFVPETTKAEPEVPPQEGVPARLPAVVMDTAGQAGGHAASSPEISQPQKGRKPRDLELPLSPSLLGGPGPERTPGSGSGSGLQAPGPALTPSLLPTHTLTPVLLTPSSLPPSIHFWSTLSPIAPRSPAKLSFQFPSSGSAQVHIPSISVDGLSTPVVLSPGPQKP
# Method in brief: as §1
# GABPA = molecular target: T3, GABPA (Homo sapiens, UniProt Q06546 1-454); settings: protein: recombinant; tags: N-terminal GST; dsDNA, one strand shown
# T3 sequence: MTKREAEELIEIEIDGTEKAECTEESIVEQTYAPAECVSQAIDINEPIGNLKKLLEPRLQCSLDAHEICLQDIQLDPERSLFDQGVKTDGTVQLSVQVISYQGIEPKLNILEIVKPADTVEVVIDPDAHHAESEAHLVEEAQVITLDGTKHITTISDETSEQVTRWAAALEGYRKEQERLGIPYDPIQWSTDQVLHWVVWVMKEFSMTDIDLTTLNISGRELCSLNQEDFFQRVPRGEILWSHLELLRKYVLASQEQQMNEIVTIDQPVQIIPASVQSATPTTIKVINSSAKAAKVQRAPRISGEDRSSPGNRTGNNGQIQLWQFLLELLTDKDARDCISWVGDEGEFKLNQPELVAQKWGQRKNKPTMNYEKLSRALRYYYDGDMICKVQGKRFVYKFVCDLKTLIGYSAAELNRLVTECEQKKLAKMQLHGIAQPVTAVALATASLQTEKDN
# Method in brief: as §1
# ERG = molecular target: T4, ERG (Homo sapiens, UniProt P11308 1-479); settings: protein: recombinant; tags: N-terminal GST; dsDNA, one strand shown
# T4 sequence: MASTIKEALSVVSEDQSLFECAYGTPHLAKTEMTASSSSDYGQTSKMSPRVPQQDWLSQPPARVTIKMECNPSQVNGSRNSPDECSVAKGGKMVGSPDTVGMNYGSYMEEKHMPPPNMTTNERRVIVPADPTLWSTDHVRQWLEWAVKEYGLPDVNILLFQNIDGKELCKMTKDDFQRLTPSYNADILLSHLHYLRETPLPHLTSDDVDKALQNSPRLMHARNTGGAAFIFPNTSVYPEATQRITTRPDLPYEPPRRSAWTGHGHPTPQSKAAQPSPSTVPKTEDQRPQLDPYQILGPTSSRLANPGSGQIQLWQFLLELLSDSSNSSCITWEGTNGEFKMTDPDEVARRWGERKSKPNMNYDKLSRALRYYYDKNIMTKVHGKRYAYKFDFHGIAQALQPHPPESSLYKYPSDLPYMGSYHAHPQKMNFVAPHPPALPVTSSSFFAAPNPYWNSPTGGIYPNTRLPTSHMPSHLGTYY
# Method in brief: as §1
# ELF1 = ELF1 (Homo sapiens, UniProt P32519 1-619); settings: protein: recombinant; tags: N-terminal GST; dsDNA, one strand shown
# Chain of ELF1 (P32519 whole entry): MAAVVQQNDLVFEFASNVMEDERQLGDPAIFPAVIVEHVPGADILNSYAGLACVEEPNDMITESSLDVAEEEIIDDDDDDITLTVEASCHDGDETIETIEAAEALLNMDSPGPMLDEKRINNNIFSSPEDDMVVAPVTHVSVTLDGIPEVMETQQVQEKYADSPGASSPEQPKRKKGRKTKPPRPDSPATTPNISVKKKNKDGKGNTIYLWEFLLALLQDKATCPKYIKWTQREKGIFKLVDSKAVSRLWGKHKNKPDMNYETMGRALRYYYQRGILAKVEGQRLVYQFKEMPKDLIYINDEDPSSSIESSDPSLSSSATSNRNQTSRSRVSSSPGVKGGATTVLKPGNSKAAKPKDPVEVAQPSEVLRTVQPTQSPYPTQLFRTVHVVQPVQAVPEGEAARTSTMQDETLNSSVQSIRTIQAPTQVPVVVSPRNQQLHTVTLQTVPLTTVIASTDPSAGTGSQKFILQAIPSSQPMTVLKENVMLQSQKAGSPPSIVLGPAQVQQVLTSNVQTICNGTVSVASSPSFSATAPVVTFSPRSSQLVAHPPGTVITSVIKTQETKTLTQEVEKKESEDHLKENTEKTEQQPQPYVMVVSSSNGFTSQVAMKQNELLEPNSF
# Method in brief: as §1
# EHF = molecular target: T5, EHF (Homo sapiens, UniProt Q9NZC4 1-300); settings: protein: recombinant; tags: N-terminal GST; dsDNA, one strand shown
# T5 sequence: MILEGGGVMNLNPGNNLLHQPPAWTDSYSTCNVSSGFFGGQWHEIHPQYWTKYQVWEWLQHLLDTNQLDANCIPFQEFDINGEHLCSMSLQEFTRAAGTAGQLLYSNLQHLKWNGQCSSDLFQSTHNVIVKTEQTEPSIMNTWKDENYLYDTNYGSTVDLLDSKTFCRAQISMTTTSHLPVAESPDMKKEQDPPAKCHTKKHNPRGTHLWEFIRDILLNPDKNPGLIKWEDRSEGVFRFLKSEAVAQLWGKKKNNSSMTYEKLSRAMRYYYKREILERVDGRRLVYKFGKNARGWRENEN
# Method in brief: as §1
# SPI1 = SPI1 (Homo sapiens, UniProt P17947 1-270); settings: protein: recombinant; tags: N-terminal GST; dsDNA, one strand shown
# Method in brief: as §1
# SPIB = SPIB (Homo sapiens, UniProt Q01892 1-262); settings: protein: recombinant; tags: N-terminal GST; dsDNA, one strand shown
# Chain of SPIB (Q01892 whole entry): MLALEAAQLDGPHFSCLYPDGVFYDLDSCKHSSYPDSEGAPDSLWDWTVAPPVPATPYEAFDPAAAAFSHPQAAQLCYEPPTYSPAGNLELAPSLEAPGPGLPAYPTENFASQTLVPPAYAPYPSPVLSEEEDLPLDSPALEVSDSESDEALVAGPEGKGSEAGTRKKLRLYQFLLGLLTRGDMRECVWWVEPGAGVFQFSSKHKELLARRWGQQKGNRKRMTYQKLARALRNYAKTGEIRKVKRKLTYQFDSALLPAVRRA
# Method in brief: as §1
# ELK3 = molecular target: T6, ELK3 (Homo sapiens, UniProt P41970 1-407); settings: protein: recombinant; tags: N-terminal GST; dsDNA, one strand shown
# T6 sequence: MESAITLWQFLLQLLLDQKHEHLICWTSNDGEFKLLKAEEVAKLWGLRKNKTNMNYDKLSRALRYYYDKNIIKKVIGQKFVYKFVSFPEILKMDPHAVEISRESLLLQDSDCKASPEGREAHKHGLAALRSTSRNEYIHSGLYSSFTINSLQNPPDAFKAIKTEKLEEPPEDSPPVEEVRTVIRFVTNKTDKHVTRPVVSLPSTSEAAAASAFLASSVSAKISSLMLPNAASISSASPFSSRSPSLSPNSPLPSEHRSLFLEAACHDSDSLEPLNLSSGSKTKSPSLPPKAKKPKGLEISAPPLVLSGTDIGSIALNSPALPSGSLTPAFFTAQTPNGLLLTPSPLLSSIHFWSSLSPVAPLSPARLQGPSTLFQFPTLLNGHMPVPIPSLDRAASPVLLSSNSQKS
# Method in brief: as §1
# FEV = molecular target: T7, FEV (Homo sapiens, UniProt Q99581 1-238); settings: protein: recombinant; tags: N-terminal GST; dsDNA, one strand shown
# T7 sequence: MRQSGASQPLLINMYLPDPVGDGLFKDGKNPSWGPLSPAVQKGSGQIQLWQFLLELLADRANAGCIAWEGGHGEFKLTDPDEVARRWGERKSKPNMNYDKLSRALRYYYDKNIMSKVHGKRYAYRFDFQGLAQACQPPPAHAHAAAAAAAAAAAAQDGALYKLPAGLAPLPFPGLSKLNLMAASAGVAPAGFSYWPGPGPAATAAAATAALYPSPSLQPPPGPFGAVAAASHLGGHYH
# Method in brief: as §1
# ETV5 = ETV5 (Homo sapiens, UniProt P41161 1-510); settings: protein: recombinant; tags: N-terminal GST; dsDNA, one strand shown
# Chain of ETV5 (P41161 whole entry): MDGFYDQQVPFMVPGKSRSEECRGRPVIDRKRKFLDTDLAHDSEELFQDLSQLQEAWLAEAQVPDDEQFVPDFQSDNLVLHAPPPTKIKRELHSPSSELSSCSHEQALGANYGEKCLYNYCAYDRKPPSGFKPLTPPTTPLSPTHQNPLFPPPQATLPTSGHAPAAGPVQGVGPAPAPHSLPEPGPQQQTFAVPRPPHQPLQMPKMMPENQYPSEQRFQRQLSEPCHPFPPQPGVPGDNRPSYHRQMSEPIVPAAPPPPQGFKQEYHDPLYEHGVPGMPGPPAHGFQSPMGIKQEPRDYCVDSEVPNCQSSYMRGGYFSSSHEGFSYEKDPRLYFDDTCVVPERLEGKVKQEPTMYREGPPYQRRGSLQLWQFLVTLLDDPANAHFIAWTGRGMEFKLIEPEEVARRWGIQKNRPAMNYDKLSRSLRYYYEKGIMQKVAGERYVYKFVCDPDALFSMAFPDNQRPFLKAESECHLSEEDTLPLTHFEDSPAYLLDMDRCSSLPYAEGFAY
# Method in brief: as §1
# HSF1 = HSF1 (Homo sapiens, UniProt Q00613 1-529); settings: protein: recombinant; tags: N-terminal GST; chain copies: 3; dsDNA, one strand shown
# Chain of HSF1 (Q00613 whole entry): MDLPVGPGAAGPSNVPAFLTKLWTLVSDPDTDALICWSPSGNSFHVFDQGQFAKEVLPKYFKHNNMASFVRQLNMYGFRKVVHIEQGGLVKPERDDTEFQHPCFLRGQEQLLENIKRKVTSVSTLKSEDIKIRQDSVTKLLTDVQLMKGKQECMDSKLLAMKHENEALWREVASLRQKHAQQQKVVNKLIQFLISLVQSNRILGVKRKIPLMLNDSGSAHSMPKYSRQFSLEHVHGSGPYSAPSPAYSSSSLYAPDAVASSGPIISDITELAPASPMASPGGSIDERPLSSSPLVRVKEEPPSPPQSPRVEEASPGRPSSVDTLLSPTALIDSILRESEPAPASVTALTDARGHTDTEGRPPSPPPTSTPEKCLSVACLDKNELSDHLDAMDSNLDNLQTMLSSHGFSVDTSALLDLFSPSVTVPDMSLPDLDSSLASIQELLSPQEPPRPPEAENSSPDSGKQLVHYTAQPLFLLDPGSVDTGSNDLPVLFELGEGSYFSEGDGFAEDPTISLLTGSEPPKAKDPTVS
# Method in brief: as §1
# SPIC = molecular target: T8, SPIC (Homo sapiens, UniProt Q8N5J4 1-248); settings: protein: recombinant; tags: N-terminal GST; dsDNA, one strand shown
# T8 sequence: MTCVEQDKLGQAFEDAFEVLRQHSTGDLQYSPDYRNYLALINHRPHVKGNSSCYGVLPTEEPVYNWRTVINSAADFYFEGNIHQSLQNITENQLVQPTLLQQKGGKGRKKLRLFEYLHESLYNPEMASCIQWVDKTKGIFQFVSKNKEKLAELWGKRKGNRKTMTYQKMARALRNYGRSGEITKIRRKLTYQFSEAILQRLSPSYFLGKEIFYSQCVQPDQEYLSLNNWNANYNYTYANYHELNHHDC
# Method in brief: as §1
# ELF4 = ELF4 (Homo sapiens, UniProt Q99607 1-663); settings: protein: recombinant; tags: N-terminal GST; dsDNA, one strand shown
# Chain of ELF4 (Q99607 whole entry): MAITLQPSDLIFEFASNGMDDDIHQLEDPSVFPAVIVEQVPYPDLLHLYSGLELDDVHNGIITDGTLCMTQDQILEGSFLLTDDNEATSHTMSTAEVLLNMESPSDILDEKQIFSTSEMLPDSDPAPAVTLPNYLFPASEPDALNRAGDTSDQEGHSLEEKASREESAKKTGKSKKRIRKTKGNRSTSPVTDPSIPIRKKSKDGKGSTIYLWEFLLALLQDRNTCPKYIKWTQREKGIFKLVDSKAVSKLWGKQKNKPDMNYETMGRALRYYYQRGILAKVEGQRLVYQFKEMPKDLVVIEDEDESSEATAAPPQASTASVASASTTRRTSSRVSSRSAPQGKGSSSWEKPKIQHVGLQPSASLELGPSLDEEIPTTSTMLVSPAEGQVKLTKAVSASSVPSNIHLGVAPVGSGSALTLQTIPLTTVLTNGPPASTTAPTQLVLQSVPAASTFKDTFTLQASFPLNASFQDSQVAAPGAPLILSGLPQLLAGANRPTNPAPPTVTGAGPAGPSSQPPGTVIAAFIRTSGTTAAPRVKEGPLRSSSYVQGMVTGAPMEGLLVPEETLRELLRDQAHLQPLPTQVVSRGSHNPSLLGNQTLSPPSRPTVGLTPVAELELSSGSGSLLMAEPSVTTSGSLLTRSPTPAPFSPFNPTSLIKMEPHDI
# Method in brief: as §1
# ELK4 = molecular target: T9, ELK4 (Homo sapiens, UniProt P28324-2 1-405); settings: protein: recombinant; tags: N-terminal GST; dsDNA, one strand shown
# T9 sequence: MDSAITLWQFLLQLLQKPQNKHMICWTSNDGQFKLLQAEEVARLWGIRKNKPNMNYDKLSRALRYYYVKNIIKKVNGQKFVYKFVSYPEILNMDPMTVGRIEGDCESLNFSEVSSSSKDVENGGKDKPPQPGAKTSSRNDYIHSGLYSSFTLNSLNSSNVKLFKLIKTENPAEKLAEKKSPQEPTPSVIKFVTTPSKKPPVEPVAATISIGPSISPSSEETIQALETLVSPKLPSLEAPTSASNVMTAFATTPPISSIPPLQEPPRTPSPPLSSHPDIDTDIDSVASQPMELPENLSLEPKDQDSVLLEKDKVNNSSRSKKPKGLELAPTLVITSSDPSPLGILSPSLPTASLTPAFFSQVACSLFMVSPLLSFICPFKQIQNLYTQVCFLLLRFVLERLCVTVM
# Method in brief: as §1
# ETV2 = molecular target: T10, ETV2 (Homo sapiens, UniProt O00321 1-342); settings: protein: recombinant; tags: N-terminal GST; dsDNA, one strand shown
# T10 sequence: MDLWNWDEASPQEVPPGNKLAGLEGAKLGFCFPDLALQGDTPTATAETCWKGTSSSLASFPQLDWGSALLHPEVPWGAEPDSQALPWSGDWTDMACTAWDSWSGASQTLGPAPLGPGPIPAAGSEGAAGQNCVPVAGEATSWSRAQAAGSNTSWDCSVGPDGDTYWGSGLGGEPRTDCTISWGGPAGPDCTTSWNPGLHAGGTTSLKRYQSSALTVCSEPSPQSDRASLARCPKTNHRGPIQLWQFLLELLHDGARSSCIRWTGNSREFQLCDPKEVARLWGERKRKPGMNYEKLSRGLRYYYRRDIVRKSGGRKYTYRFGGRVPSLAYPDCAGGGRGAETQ
# Method in brief: as §1
# ELF3 = molecular target: T11, ELF3 (Homo sapiens, UniProt P78545 1-371); settings: protein: recombinant; tags: N-terminal GST; dsDNA, one strand shown
# T11 sequence: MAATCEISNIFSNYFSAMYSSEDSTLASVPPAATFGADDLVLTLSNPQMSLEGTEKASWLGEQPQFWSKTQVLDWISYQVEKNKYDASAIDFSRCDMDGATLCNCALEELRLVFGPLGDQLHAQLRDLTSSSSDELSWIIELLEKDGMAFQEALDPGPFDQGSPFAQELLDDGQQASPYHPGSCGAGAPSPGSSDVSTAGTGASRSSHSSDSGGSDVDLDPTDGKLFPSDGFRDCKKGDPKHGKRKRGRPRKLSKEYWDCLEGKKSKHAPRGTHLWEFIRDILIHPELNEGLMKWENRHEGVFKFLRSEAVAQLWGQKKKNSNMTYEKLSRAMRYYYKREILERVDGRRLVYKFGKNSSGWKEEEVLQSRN
# Method in brief: as §1
# CRX = CRX (Homo sapiens, UniProt O43186 1-299); settings: protein: recombinant; tags: N-terminal GST; dsDNA, one strand shown
# Chain of CRX (O43186 whole entry): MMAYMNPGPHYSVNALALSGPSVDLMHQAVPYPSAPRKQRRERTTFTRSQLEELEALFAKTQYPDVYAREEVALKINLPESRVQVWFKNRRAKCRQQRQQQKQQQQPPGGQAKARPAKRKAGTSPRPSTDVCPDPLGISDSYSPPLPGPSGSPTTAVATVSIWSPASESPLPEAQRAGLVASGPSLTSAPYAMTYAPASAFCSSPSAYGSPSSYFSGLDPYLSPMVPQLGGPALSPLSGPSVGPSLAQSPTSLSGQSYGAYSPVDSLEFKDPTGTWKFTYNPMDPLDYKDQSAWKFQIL
# Method in brief: as §1
# ETV1 = ETV1 (Homo sapiens, UniProt P50549 1-477); settings: protein: recombinant; tags: N-terminal GST; dsDNA, one strand shown
# Chain of ETV1 (P50549 whole entry): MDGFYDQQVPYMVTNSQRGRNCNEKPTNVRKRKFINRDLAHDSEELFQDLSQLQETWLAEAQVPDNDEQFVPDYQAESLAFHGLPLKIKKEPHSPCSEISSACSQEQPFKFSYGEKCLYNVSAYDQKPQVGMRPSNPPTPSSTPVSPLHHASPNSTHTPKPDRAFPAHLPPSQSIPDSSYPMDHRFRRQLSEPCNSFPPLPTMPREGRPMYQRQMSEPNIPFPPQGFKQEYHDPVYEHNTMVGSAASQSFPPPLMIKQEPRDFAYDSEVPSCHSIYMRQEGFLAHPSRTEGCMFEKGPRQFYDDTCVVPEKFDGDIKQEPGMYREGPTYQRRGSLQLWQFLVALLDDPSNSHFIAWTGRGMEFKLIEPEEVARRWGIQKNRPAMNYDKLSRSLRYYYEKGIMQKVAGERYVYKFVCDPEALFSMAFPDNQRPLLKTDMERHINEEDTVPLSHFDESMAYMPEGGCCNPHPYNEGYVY
# Method in brief: as §1
sequence,measurement,setting,value
TACCCG,binding signal,FLI1,"1.42 fold enrichment (6-mer frequency, TF over GST control)"
same,binding signal,ELK1,"1.35 fold enrichment (6-mer frequency, TF over GST control)"
same,binding signal,GABPA,"1.51 fold enrichment (6-mer frequency, TF over GST control)"
same,binding signal,ERG,"1.57 fold enrichment (6-mer frequency, TF over GST control)"
same,binding signal,ELF1,"1.52 fold enrichment (6-mer frequency, TF over GST control)"
same,binding signal,EHF,"1.58 fold enrichment (6-mer frequency, TF over GST control)"
same,binding signal,SPI1,"1.42 fold enrichment (6-mer frequency, TF over GST control)"
same,binding signal,SPIB,"1.52 fold enrichment (6-mer frequency, TF over GST control)"
same,binding signal,ELK3,"1.37 fold enrichment (6-mer frequency, TF over GST control)"
same,binding signal,FEV,"1.39 fold enrichment (6-mer frequency, TF over GST control)"
same,binding signal,ETV5,"1.5 fold enrichment (6-mer frequency, TF over GST control)"
same,binding signal,HSF1,"1.25 fold enrichment (6-mer frequency, TF over GST control)"
same,binding signal,SPIC,"1.55 fold enrichment (6-mer frequency, TF over GST control)"
same,binding signal,ELF4,"1.4 fold enrichment (6-mer frequency, TF over GST control)"
same,binding signal,ELK4,"1.55 fold enrichment (6-mer frequency, TF over GST control)"
same,binding signal,ETV2,"1.44 fold enrichment (6-mer frequency, TF over GST control)"
same,binding signal,ELF3,"1.34 fold enrichment (6-mer frequency, TF over GST control)"
same,binding signal,CRX,"1.29 fold enrichment (6-mer frequency, TF over GST control)"
same,binding signal,ETV1,"1.55 fold enrichment (6-mer frequency, TF over GST control)"

# Reference: paper PMC7862700, “An all-to-all approach to the identification of sequence-specific readers for epigenetic DNA modifications on cytosine”
